The values below come from ChEMBL document CHEMBL1961873, “Compounds: GSK PKIS; Assays: Nanosyn kinase panel” (2012).

For test [1], the target named is Protein kinase C gamma type (Homo sapiens) (UniProt P05129). The following applies: at 1 µM.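 Note: each value is an averaged percent inhibition of the enzyme.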
In test [2] the target is T1, Protein kinase C iota type (Homo sapiens) (UniProt P41743).
T1 sequence (whole entry): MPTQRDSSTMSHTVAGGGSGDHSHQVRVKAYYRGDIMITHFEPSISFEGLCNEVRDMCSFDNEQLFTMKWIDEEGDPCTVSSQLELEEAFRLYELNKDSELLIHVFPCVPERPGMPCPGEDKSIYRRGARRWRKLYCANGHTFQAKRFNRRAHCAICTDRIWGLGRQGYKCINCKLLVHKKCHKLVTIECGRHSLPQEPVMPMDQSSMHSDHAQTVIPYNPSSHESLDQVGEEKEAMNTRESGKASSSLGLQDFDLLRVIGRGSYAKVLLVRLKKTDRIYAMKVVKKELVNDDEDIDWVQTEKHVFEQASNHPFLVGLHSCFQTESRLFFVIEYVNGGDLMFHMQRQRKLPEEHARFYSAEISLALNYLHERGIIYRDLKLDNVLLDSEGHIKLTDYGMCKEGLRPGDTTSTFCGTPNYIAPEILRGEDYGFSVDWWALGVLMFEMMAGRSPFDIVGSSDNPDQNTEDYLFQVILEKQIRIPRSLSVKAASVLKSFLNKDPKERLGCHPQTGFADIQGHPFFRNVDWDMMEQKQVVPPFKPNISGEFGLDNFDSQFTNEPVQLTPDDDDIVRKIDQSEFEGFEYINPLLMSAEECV
The note with it: at 0.1 µM.

Test [3] addresses T1, Protein kinase C iota type (Homo sapiens). The note with it: at 1 µM.
The target of test [4] is Protein kinase C theta type (Homo sapiens) (UniProt Q04759). The following applies: at 0.1 µM.
Chain of Protein kinase C theta type (Homo sapiens) (Q04759 whole entry, looked up): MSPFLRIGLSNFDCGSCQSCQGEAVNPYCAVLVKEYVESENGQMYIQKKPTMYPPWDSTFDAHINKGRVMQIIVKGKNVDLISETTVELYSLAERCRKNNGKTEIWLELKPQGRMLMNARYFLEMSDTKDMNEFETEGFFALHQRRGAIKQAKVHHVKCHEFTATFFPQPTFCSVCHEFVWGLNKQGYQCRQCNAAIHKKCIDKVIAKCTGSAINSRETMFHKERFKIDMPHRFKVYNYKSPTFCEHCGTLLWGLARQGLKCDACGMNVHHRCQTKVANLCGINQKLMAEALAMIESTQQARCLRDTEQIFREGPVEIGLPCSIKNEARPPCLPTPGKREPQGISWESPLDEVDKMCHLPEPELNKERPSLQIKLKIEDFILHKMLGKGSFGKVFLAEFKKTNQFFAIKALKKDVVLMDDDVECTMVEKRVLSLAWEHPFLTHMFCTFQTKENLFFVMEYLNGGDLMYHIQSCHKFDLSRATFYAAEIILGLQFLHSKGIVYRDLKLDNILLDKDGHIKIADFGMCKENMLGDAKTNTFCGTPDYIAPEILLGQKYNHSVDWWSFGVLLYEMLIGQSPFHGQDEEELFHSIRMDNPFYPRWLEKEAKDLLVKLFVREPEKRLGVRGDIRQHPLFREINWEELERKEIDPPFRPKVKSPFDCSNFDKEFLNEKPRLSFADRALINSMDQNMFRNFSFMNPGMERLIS
The target is the same in test [5]. The following applies: at 1 µM.
For test [6], the target named is Protein kinase C beta type (Homo sapiens) (UniProt P05771). The note with it: at 0.1 µM.
Chain of Protein kinase C beta type (Homo sapiens) (P05771 2-671 limits assumed): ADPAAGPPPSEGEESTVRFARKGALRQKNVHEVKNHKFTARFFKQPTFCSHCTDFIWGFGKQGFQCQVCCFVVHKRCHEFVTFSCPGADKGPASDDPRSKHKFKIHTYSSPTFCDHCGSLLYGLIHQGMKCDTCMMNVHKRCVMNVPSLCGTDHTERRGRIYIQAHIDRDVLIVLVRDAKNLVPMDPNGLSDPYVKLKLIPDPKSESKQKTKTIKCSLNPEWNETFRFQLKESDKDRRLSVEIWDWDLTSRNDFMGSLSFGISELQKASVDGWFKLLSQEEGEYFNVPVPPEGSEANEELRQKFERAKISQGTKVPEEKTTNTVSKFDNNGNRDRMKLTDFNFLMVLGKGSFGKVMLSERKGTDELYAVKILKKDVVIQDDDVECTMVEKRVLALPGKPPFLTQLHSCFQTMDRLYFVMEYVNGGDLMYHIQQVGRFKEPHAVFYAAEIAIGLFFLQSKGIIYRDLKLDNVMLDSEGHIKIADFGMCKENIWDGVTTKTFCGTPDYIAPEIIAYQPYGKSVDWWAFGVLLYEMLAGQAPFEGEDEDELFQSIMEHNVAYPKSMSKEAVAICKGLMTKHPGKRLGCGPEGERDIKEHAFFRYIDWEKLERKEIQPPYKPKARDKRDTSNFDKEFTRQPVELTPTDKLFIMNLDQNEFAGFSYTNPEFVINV
Test [7] shares this target. The following applies: at 1 µM.
In test [8] the target is T2, Serine/threonine-protein kinase D1 (Homo sapiens) (UniProt Q15139).
T2 sequence (whole entry): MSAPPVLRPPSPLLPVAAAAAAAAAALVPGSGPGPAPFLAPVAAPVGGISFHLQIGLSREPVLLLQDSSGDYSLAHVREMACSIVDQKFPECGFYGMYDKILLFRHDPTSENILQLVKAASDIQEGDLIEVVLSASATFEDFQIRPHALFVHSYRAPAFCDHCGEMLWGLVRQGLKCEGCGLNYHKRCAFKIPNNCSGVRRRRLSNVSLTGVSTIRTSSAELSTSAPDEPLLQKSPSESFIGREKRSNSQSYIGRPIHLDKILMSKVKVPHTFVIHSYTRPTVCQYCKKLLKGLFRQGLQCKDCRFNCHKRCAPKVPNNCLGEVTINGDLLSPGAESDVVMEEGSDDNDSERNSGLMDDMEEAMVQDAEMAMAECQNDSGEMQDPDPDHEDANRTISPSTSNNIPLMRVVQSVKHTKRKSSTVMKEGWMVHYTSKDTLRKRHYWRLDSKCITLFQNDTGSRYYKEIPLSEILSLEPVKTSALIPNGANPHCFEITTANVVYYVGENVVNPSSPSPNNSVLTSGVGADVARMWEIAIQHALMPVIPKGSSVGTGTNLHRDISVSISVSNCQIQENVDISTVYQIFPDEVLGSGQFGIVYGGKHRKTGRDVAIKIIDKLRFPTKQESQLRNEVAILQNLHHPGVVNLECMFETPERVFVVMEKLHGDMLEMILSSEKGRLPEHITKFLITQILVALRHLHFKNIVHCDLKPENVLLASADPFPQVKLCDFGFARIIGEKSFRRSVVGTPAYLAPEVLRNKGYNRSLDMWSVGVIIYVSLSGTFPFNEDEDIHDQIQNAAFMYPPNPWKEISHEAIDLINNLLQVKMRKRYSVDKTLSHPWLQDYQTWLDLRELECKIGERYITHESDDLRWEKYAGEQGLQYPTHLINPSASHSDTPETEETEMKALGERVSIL
The note with it: at 0.1 µM.

Test [9] deals with T2, Serine/threonine-protein kinase D1 (Homo sapiens). The note with it: at 1 µM.
In test [10] the target is T3, Serine/threonine-protein kinase D2 (Homo sapiens) (UniProt Q9BZL6).
T3 sequence (whole entry): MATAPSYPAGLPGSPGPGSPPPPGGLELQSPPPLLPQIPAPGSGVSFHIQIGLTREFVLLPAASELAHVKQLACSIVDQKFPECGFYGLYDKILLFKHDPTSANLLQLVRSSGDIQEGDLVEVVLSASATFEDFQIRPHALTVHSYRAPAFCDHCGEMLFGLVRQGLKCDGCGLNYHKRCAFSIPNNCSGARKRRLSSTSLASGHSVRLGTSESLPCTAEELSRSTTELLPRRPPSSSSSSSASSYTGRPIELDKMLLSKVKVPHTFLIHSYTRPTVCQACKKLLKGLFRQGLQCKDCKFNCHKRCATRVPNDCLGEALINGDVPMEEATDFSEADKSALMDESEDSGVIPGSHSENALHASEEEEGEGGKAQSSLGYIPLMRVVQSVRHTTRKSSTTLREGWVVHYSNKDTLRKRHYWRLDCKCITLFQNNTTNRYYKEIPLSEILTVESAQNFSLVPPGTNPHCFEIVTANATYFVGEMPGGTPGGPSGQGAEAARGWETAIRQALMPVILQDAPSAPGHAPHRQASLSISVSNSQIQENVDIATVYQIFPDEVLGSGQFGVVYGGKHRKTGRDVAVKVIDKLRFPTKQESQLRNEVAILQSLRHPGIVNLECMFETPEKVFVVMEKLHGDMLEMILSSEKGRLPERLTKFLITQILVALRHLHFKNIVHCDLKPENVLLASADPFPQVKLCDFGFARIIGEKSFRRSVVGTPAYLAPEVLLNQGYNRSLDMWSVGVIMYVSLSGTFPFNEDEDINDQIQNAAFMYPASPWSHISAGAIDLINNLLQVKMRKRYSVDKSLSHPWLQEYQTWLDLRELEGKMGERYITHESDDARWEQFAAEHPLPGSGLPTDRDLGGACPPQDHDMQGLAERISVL
The following applies: at 0.1 µM.

Test [11] deals with T3, Serine/threonine-protein kinase D2 (Homo sapiens). The note with it: at 1 µM.
In test [12] the target is T4, Serine/threonine-protein kinase D3 (Homo sapiens) (UniProt O94806).
T4 sequence (whole entry): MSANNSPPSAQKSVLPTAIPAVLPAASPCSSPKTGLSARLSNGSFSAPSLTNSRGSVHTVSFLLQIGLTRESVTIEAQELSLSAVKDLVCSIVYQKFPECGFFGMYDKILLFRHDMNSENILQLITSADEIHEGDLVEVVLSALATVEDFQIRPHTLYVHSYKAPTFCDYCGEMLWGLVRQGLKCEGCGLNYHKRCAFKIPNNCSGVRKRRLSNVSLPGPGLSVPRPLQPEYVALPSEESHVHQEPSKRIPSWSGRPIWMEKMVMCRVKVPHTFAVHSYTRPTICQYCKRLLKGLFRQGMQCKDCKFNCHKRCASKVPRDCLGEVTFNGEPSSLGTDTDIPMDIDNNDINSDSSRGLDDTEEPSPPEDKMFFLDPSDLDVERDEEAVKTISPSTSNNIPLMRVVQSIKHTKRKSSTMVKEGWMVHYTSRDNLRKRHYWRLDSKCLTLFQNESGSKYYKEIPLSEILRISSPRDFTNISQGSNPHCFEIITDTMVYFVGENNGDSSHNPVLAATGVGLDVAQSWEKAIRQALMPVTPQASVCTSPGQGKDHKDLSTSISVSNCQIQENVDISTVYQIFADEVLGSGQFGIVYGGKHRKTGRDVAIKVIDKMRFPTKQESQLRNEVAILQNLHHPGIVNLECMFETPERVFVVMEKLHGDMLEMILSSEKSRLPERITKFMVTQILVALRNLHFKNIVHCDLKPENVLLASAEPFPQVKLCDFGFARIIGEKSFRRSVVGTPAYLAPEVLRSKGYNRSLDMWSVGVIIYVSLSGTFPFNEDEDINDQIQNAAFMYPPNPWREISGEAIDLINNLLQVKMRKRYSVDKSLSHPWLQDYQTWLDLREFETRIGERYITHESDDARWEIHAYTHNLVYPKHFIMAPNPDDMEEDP
The following applies: at 0.1 µM.

Test [13] concerns the target T4, Serine/threonine-protein kinase D3 (Homo sapiens). The following applies: at 1 µM.
Test [14] deals with T5, cGMP-dependent protein kinase 1 (Homo sapiens) (UniProt Q13976).
T5 sequence (whole entry): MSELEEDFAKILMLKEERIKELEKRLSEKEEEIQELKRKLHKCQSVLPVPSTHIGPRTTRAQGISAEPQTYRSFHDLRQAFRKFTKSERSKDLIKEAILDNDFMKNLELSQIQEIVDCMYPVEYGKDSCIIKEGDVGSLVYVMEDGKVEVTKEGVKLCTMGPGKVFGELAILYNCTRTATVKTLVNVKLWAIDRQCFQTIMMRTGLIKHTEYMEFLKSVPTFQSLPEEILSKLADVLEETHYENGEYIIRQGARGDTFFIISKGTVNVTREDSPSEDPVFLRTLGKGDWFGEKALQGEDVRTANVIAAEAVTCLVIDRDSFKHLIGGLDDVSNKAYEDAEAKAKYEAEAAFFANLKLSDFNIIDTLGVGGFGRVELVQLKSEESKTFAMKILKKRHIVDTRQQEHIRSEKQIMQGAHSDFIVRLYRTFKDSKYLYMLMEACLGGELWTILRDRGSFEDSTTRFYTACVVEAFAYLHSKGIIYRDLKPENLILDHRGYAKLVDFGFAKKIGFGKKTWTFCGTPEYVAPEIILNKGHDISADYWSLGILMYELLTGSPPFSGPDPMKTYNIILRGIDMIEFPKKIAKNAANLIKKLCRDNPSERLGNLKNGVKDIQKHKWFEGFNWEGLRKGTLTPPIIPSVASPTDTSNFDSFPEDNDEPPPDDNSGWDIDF
The note with it: at 0.1 µM.

Test [15] concerns the target T5, cGMP-dependent protein kinase 1 (Homo sapiens). The note with it: at 1 µM.
The target of test [16] is T6, cGMP-dependent protein kinase 2 (Homo sapiens) (UniProt Q13237).
T6 sequence (whole entry): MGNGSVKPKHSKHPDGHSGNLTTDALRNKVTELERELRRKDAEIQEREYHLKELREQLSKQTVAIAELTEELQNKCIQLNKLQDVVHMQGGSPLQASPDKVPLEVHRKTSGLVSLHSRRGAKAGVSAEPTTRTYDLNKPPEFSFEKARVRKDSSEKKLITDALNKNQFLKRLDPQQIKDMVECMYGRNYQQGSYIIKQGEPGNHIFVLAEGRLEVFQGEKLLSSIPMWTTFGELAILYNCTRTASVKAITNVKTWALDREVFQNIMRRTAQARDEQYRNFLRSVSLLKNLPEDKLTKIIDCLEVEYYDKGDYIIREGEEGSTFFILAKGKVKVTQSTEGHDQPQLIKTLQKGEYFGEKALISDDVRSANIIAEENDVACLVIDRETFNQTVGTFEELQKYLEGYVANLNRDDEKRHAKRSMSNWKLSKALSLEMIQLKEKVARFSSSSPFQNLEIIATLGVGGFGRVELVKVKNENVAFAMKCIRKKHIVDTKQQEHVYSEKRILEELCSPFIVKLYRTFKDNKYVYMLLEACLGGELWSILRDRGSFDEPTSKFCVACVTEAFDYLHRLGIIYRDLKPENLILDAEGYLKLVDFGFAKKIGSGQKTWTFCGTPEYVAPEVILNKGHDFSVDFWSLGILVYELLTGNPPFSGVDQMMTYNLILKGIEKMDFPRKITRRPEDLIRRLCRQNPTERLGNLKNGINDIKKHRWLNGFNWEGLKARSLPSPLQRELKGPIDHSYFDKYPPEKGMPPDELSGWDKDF
The note with it: at 0.1 µM.

The target of test [17] is T6, cGMP-dependent protein kinase 2 (Homo sapiens). The note with it: at 1 µM.
The target of test [18] is T7, cAMP-dependent protein kinase catalytic subunit PRKX (Homo sapiens) (UniProt P51817).
T7 sequence (whole entry): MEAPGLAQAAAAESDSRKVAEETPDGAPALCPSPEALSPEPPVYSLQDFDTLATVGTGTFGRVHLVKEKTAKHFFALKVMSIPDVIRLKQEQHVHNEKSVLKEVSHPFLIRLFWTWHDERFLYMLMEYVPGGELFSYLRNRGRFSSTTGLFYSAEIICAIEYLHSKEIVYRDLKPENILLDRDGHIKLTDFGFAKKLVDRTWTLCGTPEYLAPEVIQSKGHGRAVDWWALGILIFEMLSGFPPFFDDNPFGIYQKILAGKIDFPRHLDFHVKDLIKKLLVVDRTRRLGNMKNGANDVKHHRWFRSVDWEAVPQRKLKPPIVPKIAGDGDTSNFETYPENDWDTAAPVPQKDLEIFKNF
The following applies: at 0.1 µM.

Test [19] concerns the target T7, cAMP-dependent protein kinase catalytic subunit PRKX (Homo sapiens). The note with it: at 1 µM.
In test [20] the target is Rho-associated protein kinase 1 (Homo sapiens) (UniProt Q13464). The following applies: at 0.1 µM.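 Note: values are mean percent inhibition of ROCK1.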
Chain of Rho-associated protein kinase 1 (Homo sapiens) (Q13464 2-1354 limits assumed): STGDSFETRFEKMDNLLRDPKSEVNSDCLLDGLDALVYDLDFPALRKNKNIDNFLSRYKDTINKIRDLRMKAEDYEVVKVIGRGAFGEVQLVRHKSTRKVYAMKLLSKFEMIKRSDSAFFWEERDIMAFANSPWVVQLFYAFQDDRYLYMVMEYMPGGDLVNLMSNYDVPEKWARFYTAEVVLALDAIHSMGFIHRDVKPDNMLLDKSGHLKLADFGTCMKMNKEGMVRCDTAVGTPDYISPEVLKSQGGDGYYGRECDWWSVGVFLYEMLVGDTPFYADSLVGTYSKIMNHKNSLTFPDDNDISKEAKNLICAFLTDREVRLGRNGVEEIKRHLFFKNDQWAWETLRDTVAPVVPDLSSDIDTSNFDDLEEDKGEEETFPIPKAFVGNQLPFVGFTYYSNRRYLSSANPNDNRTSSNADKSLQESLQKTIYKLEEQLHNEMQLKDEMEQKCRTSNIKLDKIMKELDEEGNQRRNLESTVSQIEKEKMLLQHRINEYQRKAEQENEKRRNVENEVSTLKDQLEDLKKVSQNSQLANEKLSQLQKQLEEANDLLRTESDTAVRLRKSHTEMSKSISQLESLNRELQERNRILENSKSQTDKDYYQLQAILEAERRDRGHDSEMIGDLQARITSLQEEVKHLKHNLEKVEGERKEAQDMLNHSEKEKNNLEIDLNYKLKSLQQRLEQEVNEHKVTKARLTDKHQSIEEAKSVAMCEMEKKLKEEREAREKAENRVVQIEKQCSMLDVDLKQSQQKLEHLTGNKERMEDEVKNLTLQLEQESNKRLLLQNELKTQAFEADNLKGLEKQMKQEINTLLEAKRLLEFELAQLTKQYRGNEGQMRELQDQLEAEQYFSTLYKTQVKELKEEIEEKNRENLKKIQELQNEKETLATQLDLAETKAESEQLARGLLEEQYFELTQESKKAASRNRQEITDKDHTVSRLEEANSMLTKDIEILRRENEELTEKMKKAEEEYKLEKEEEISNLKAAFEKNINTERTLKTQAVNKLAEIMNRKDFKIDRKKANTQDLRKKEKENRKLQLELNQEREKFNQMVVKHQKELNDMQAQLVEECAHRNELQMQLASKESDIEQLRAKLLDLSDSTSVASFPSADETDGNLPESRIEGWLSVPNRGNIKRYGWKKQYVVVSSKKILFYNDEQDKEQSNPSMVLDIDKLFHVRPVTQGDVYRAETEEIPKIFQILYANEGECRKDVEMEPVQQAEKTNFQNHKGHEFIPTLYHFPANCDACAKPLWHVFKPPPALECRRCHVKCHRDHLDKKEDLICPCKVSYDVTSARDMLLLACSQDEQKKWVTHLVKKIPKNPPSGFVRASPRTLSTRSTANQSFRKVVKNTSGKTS

Broadly, the inhibition is the drop in the measured response relative to a control, in per cent.

As for `COc1cc2c(cc1Nc1nc(Nc3ccsc3C(N)=O)c3cc[nH]c3n1)N(C(=O)CN(C)C)CCC2(C)C`, the inhibition was determined as 44% in test [1]; 2.68% in test [2]; 5.01% in test [3]; 4.59% in test [4]; 16.2% in [5]; 3.45% in test [6]. The inhibition came out at 15% in test [7]; 11.2% in [8]; 58.5% in test [9]; 17.5% in test [10]; 75.7% in [11]; 19.8% in test [12]. Also, the inhibition was found to be 75.7% in test [13]; 3.61% in [14]; 8.75% in test [15]; 4.41% in [16]; 9.54% in test [17]; 2.19% in test [18]. The inhibition is 6.05% in test [19] and 25% in test [20].
In the case of `c1ccc(COc2ccc(Nc3ncnc4ccc(-c5ccco5)cc34)cc2)cc1`, the inhibition in [1] is 0.84%; in test [2], -1.29%; in [3] it was -0.86%; in test [4], -2.6%; in [5], -0.62%; in test [6], 0.49%. Besides, the inhibition in test [7] was found to be 0.58%; in test [8], 1.25%; in test [9], 0.71%; in [10], 3.12%; in test [11] it was 2.58%; in [12], 1.12%. The inhibition in test [13] was 1.43%; in test [14], -0.44%; in [15] it was 0.71%; in test [16], 0.02%; in [17], 1.35%; in test [18], 2.22%. The values for the inhibition in [19] and in [20] were 0.89% and 0.21%, respectively.
